SMILES strings stand for the structures. Results filed as inconclusive are left out. Activity calls are given as the source filed them. The call rests on the fitted dose curve; in most records, active means well fitted curve in the direction sought with a large enough effect; inconclusive means small, poorly fitted or top-dose-only effect, or another doubt; inactive means no such curve, though single readings can be large; an effect the other way counts as inactive or inconclusive.

The target of assay [1] is Cytochrome P450 3A4 (Homo sapiens) (UniProt P08684). Kind of assay: qHTS Assay for Activators of Cytochrome P450 3A4 (AID 885). Further: nearly all actives have a fitted effect of over 65% in size. Further: potency means the concentration at half of the fitted maximal effect. Put shortly:
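Luminescent readout of luciferin formed from 25 uM Luciferin-PPXE (KM level) by 20 nM CYP3A4 in 200 mM KPO4, with 60 min NADPH-driven reaction at room temperature after 10 min compound exposure. Ketoconazole (57 uM) defined 100% inhibition.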
(In qHTS, concentration-response curves come from the screen itself.)

Assay [2] is described as follows: SW1088 Cancer Cell Toxicity qHTS against the NCATS CANVASS Library (AID 1347350). Further: nearly all actives have a fitted effect of over 75% in size. The gist of the method:
(§1)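 1000 cells/well seeded and rested 4 h at 37 °C before pin transfer of compounds in an 11-pnt series. Exposure 72 h at 37 °C/5% CO2; viability by CellTiter-Glo luminescence after 15 min at room temperature.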

Assay [3] can be described thus: U-118MG Cancer Cell Toxicity qHTS against the NCATS CANVASS Library (AID 1347351). Put shortly: as §1
Assay [4] in a line: A2780 Cisplatin Sensitive Ovarian Cancer Cell Toxicity qHTS against the NCATS CANVASS Library (AID 1347353). Further: nearly all actives have a fitted effect of over 60% in size. Put shortly:
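Quantitative HTS format: eleven compound concentrations applied to pre-seeded cells, 72 h incubation at 37 °C, then ATP detection by luminescence.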

Assay [5] can be described thus: HPAF-II 24hr Apoptosis Induction qHTS against the NCATS CANVASS Library (AID 1347356). The gist of the method: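 Using an 11-point qHTS format, HPAF-II cells in DMEM/10% FBS received compounds for 24 h; doxorubicin titration as control. Caspase-3/7 activity quantified by DEVD-luciferase luminescence.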
The nature of assay [6]: HEK293 18hr Apoptosis Induction qHTS against the NCATS CANVASS Library (AID 1347357). The gist of the method: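 Luminescent caspase-3/7 signal is measured in HEK293 cells exposed for 18 hours to an 11-point concentration series; doxorubicin serves as the plate control.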
The nature of assay [7]: HPAF-II 12hr Apoptosis Induction qHTS against the NCATS CANVASS Library (AID 1347358). Put shortly:
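Twelve-hour compound exposure of HPAF-II cells in DMEM with 10% FBS, then luminescent Caspase-Glo 3/7 detection after 15 min at room temperature; doxorubicin control.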

The nature of assay [8]: HPAF-II 18hr Apoptosis Induction qHTS against the NCATS CANVASS Library (AID 1347360). Put shortly: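 Apoptosis was scored as caspase-3/7 activity in HPAF-II pancreatic cancer cells treated 18 hours with an 11-point concentration series.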
Assay [9] in a line: KB-8-5-11 Cancer Cell Toxicity qHTS against the NCATS CANVASS Library (AID 1347364). Further: nearly all actives have a fitted effect of over 75% in size. The gist of the method: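 Luminescent ATP signal (CellTiter-Glo, 10 min at room temperature) measured cell survival of KB-8-5-11 after 72 hr compound treatment. For confirmation, the cells were also grown with 1uM tariquidar.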
Assay [10] is described as follows: qHTS for ATAD5 Agonist screened against the NCATS CANVASS Library (AID 1347367).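 Further: luciferase reporter driven by ATAD5 which rises upon DNA damage.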 The gist of the method:
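Step one plated reporter cells and let them acclimate 5hr. Step two pinned compounds with MMS as positive and 0.46% DMSO as negative control. After 16hr incubation, fluorescence viability then luminescence were read.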

Assay [11] is described as follows: MCF7 Cancer Cell Toxicity qHTS against the NCATS CANVASS Library (AID 1347369). The gist of the method: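 Cytotoxicity is measured by ATP content: MCF7 cells at 500 per well receive an 11-point compound series and, after 72 hr at 37C, are lysed with CellTiterGlo for luminescence.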
Assay [12] can be described thus: qHTS for ATAD5 Antagonist screened against the NCATS CANVASS Library (AID 1347370).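 Further: HEK293T cells carrying an ATAD5 luciferase reporter co-treated with 10 µM 5-fluorouridine; series mostly up to about 46 µM; nearly all actives have a fitted effect of over 65% in size.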 Put shortly: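 HEK293T-ATAD5 luc reporter, 2000 cells/well; 5hr attach; cpd + 10 uM 5-FUrd; 16hr 37C, 5% CO2. Readouts: CellTiter-Fluor fluorescence (1hr), then Amplite luciferase luminescence (30min RT).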
The nature of assay [13]: J3T Cancer Cell Toxicity qHTS against the NCATS CANVASS Library (AID 1347371).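 Further: J3T is a canine glioma cancer cell line seeded at 500 cells per well; series mostly up to about 46 µM.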 Put shortly: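 ATP-based cytotoxicity in canine J3T cells: 72 hr exposure at 37C, 11-point titration, CellTiterGlo luminescent detection.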
Assay [14] has as its target Nuclear receptor subfamily 1 group I member 3 (Homo sapiens) (UniProt Q14994). Kind of assay: qHTS for Constitutive Androstane Receptor (CAR) Antagonist screened against the NCATS CANVASS Library (AID 1347372).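 Further: cells stimulated with 50 nM CITCO agonist so inhibition reflects antagonism; series mostly up to about 46 µM.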 Put shortly:
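Antagonist mode: compound added alongside 50 nM CITCO to HepG2-hCAR-CYP2B6 reporter cells, 24hr at 37C. Viability by CellTiter-Fluor fluorescence, then CAR-driven luciferase by ONE-Glo luminescence.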

A short description of assay [15]: Cytotoxicity qHTS for assessment of Hepg2 cells membrane integrity screened against the NCATS CANVASS Library (AID 1347387). The gist of the method:
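Membrane damage in HepG2 monolayers was estimated from released LDH, measured with CytoTox-ONE (ex 560/em 590 nm), after 5 hr treatment across 0.59 nM - 46 uM final.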

Assay [16] can be described thus: Secretion counterscreen for inhibitors of the SERCaMP assay screened against the NCATS CANVASS Library (AID 1347390).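 Further: light from luciferase secreted into medium read as a measure of general secretion; series mostly up to about 77 µM.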 The gist of the method:
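Counterscreen identifying compounds that disrupt secretion, using SH-SY5Y cells with a constitutively secreted Gaussia luciferase reporter. A 20 h compound exposure (top 77 uM) precedes luminescent detection with coelenterazine.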
(Counterscreens check selectivity or assay interference.)

Assay [17] in a line: qHTS for activators of dead-cell proteases activity screened against the NCATS CANVASS Library (AID 1347392).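 Further: luminescence from protease leaking out of membrane-damaged cells cleaving impermeant substrate; rising signal means more cytotoxicity.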 The gist of the method: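 Luminescent dead-cell protease readout (AAF-aminoluciferin, 15 min, room temperature) after 5 h compound treatment of HepG2 cells (2000/well, pre-attached 18 h). Eleven concentrations.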
Assay [18] can be described thus: Vero-766 cells viability qHTS against the NCATS CANVASS Library: Counterscreen for Zika virus inhibition assay (AID 1347394). Further: series mostly up to about 46 µM; nearly all actives have a fitted effect of over 60% in size. The gist of the method:
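This cytotoxicity counterscreen uses African green monkey Vero 766 cells in the absence of Zika virus. Compounds are incubated with cells for 72 h, and ATP-based luminescence reports viability.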

The nature of assay [19]: Viability qHTS for inhibitors of the SERCaMP assay screened against the NCATS CANVASS Library (AID 1347400). Further: series mostly up to about 92 µM; nearly all actives have a fitted effect of over 70% in size. Put shortly: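 Measures loss of viability in SERCaMP reporter SH-SY5Y cells treated for 48 h with compounds; luminescent ATP detection by CellTiter-Glo.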
The nature of assay [20]: Redox Reaction Profiling qHTS: Assay Interference Panel against the NCATS CANVASS Library (AID 1347401). Further: potency means the concentration at half of the fitted maximal effect. The gist of the method:
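Redox-cycling liability assessed as DTT-driven conversion of resazurin (5 uM, with 200 uM DTT, HEPES pH 7.3) to fluorescent resorufin. Fluorescence at 525/598 nm measured initially and after 15 min dark incubation.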

Cytochrome P450 3A4 (Homo sapiens), sequence (P08684 whole entry, looked up): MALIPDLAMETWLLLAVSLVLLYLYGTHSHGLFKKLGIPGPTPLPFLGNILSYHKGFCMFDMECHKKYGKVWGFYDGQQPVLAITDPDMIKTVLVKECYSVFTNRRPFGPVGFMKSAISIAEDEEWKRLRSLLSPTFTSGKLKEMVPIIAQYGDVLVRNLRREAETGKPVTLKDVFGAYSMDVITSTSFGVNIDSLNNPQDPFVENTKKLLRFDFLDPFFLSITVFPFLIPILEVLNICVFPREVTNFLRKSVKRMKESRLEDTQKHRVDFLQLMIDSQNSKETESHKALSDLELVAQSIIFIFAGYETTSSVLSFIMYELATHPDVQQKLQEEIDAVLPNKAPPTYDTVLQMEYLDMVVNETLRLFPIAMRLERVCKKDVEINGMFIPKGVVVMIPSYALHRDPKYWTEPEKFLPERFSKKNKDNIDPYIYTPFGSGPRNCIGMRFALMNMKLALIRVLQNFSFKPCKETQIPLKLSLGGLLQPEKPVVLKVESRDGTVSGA
Nuclear receptor subfamily 1 group I member 3 (Homo sapiens), sequence (Q14994 whole entry, looked up): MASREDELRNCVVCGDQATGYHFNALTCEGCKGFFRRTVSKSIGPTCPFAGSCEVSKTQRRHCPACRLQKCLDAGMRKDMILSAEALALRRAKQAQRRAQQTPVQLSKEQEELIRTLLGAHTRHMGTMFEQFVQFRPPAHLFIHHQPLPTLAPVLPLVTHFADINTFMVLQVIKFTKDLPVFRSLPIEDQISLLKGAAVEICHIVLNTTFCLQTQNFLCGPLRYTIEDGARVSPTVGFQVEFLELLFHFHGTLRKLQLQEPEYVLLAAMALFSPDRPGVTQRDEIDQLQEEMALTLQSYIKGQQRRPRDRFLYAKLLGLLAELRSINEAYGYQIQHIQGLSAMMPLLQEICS

Turning to `CS(=O)(=O)Nc1ccc(Cc2noc(-c3ccc4[nH]cc(CCN)c4c3)n2)cc1`, the Potency result in assay [1] was “inactive”.
In the case of `Clc1ccc(C2=CCC[C@H]3CC[C@@H]2N3)cn1`, the Potency entry in assay [1] was “inactive”.
On the same count and under the same terms, the entry for `CN1[C@@H]2CC[C@H]1CC(O[C@@H](c1ccccc1)c1ccc(Cl)cc1)C2` (some centres not stated) is “inactive”; for `CCCCCCCCCOc1ccc2[nH]cc(CCN)c2c1` it is “inactive”; for `COC(=O)CN1CN(c2ccccc2)C2(CCN(Cc3ccc4ccccc4c3)CC2)C1=O` it is “inactive”.
In the case of `S=C=Nc1cccc(C2(N3CCCCC3)CCCCC2)c1`, the Potency entry in [1] was “inactive”.
As to `COc1ccc(C23Oc4cc(OC)cc(OC)c4[C@](O)([C@H](c4ccccc4)C2C(=O)NCCCCNC(=O)c2ccccc2)[C@@H]3O)cc1` (some centres not stated), the Potency result in assay [2], in assay [3], in [4], in assay [6], in assay [9] and in [10] was “inactive” throughout. The Potency entry in assay [11], in assay [12], in assay [13], in assay [14], in assay [16] and in assay [17] was “inactive” in each case. Moreover, the Potency entry in assay [18], in assay [19] and in assay [20] was “inactive” throughout. In addition, the compound was classed as inactive in [5], in assay [7], in assay [8] and in [15].
As to `CO[C@@H](/C=C/CC/C=C/C(=O)O)[C@@H](O)[C@H](C)/C=C(\C)[C@@H](O)[C@H](C)C(=O)CCCC1CC(=O)NC(=O)C1`, the Potency entry in [2], in [3], in assay [4], in assay [6], in assay [9] and in assay [10] was “inactive” throughout. Also, the Potency entry in assay [11], in [12], in assay [13], in assay [14], in assay [16] and in assay [17] was “inactive” throughout. Besides, the Potency result in [18], in assay [19] and in [20] was “inactive” in each case. Further, the compound was called inactive in assay [5], in assay [7], in assay [8] and in assay [15].
Regarding `CCC[C@H]1CC[C@H]2[C@H](C)CCC[C@H]2N1`, the Potency entry in assay [2], in assay [3], in assay [4], in assay [6], in assay [9] and in assay [10] was “inactive” in each case. Further, the Potency entry in assay [11], in assay [12], in assay [13], in assay [14], in [16] and in assay [17] was “inactive” throughout. Further, the Potency entry in assay [18] and in [19] was “inactive” in each case. Also, the compound was classed as inactive in assay [5], in assay [7], in [8] and in assay [15].
Consider `NC(=NCc1ccc(Cl)cc1)SCCCc1cnc[nH]1`, for which the Potency result in [1] was “inactive”.
Same read-out and setting: with `Cc1c(C(=O)c2ccc3ccccc3c2)c2cccc3c2n1[C@H](CN1CCOCC1)CO3` the entry was “inactive”; with `Oc1ccc2c3c1O[C@H]1c4c(c5ccccc5n4Cc4ccccc4)C[C@]4(O)[C@H](C2)N(CC2CC2)CC[C@@]314`, “inactive”.
On to `CC(=O)N[C@H]1CCN2CCC[C@H]12`, for which the Potency entry in [2], in assay [3], in [4], in assay [6], in [9] and in [10] was “inactive” in each case. Moreover, the Potency result in assay [11], in [12], in assay [13], in [14], in assay [16] and in [17] was “inactive” each time. Moreover, the Potency result in [18] and in assay [19] was “inactive” each time. The compound was classed as inactive in assay [5], in assay [7], in [8] and in assay [15]. In addition, in [20], the Potency is 63.2 µM (active).
`CO[C@@H](/C=C/CC/C=C/C(=O)O)[C@@H](O)[C@H](C)[C@@H](O)/C(C)=C/[C@H](C)C(=O)CCCC1CC(=O)NC(=O)C1`: the Potency result in assay [2], in assay [3], in assay [4], in assay [6], in assay [9] and in assay [10] was “inactive” throughout. The Potency entry in assay [11], in [12], in assay [13], in [14], in assay [16] and in [17] was “inactive” throughout. Moreover, the Potency result in [18], in assay [19] and in [20] was “inactive” in each case. Further, the outcome in [5], in assay [7], in assay [8] and in assay [15] was inactive.
For the compound `Oc1ccc2c3c1O[C@H]1c4oc5ccccc5c4C[C@]4(O)[C@H](C2)N(CC2CC2)CC[C@@]314`, the Potency entry in assay [1] was “inactive”.
Still for that read-out and setting: the figure for `O=C1Nc2ccccc2C2(CCN(CCc3ccc(C(F)(F)F)cc3)CC2)O1` is 7.94 µM (active).
For `O=C(O)c1ccccc1-c1c2cc(Br)c(=O)cc-2oc2[c]([Hg])c(O)c(Br)cc12`, in [1], the Potency result is “inactive”.
As for `CC(C)n1cnc2c(C(=O)N[C@H]3CN4CCC3CC4)cc(Cl)cc21`, the Potency in assay [1] was 31.6 µM (active).
Same read-out and setting: the entry for `CC(C)C[C@H]1C(=O)N2CCCC2[C@]2(O)O[C@](NC(=O)[C@@H]3C=C4c5cccc6[nH]cc(c56)CC4N(C)C3)(C(C)C)C(=O)N12` (some centres not stated) is “inactive”; for `CN(C)c1ccc(/C=C2\CCCN=C2c2cccnc2)cc1` it is “inactive”.
For the compound `N#CC(C#N)=NNc1ccc(OC(F)(F)F)cc1`, in assay [1], the Potency entry is “inactive”.
On the same count and under the same terms, the entry for `O=C(CCCN1CCC2(CC1)C(=O)N(Cc1cccc(F)c1)CN2c1ccccc1)c1ccc(F)cc1` is “inactive”; for `C[C@@H](N)Cn1ccc2cc(F)c(Cl)cc21` it is “inactive”.

These data come from PubChem BioAssay (NCATS).
